tested on: LOC_OS03G50450-cb001; assay: thermal shift delta Tm vs DMSO control; higher = stronger stabilization (binding); details: 12.5 µM; protein concentration 2 µM
How it was run: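 Rice kinase domain constructs, made in E. coli and purified, were placed in 96-well plates at 2 μM in 19.5 μl of 100 mM potassium phosphate pH 7.5, 150 mM NaCl, 10% glycerol and 5 × SYPRO Orange, with compound in DMSO. A temperature ramp from 25°C to 95°C at 0.05°C/s was used for differential scanning fluorimetry. The melting temperature shift is a triplicate mean compared with DMSO-only protein, derived from Boltzmann fits.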
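Also: purified Escherichia coli-expressed rice kinase domain construct.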

| SMILES | thermal shift delta Tm [°C] |
| --- | --- |
| COc1cc(OC)cc(-c2cc3cnc(N)nc3nc2NC(=O)NC(C)(C)C)c1 | 0.18 |
| COc1cc2nccc(Oc3ccc(NC(=O)C4(C(=O)Nc5ccc(F)cc5)CC4)cc3)c2cc1OC [Cabozantinib malate (XL184)] | 0.45 |
| COc1ncc(-c2ccc3nccc(-c4ccnnc4)c3c2)cc1NS(=O)(=O)c1ccc(F)cc1F | 1.26 |
| Cc1cc(C(C)Nc2ccccc2)c2nc(N3CCOCC3)cc(=O)n2c1 (stereo not drawn) | 0.33 |
| FC(F)(F)c1ccc(CNc2ccc(Cc3c[nH]c4ncc(Cl)cc34)cn2)cn1 [Pexidartinib (PLX3397)] | 0.54 |
| NC(=O)c1ccc(N(C(N)=O)c2c(F)cccc2F)nc1-c1ccc(F)cc1F | 0.14 |
| NCC(=O)Nc1ccc(-n2nc(C(F)(F)F)cc2-c2ccc3c(ccc4ccccc43)c2)cc1 | 0.36 |
| CCn1c(-c2nonc2N)nc2c(C#CC(C)(C)O)ncc(OC[C@H]3CCCNC3)c21 | 0.05 |
| Nc1cccc(S(=O)(=O)N2CCCN(S(=O)(=O)c3ccc4c(c3)OCCO4)CC2)c1 | 0.24 |
| C[C@@H]1COC(Nc2ccc3ncnc(Nc4ccc(OCc5nccs5)c(Cl)c4)c3c2)=N1 [Varlitinib] | 0.46 |
| Cc1cc2c(F)c(Oc3ncnn4cc(OC[C@@H](C)OC(=O)[C@H](C)N)c(C)c34)ccc2[nH]1 | -0.29 |
| CNC(=O)c1ccc(-c2cnc3ncc(Cc4ccc5ncccc5c4)n3n2)cc1F | 0.36 |
| CN(C)C/C=C/C(=O)Nc1cc2c(Nc3ccc(F)c(Cl)c3)ncnc2cc1O[C@H]1CCOC1 [Afatinib (BIBW2992)] | 0.05 |
